Screening data (PubChem BioAssay)
Sampled rows, rich in hits. Any-hit rate of the full collection: about 2.6%.
Cruzain inh noDet = qHTS Assay for Promiscuous and Specific Inhibitors of Cruzain (without detergent) | Potency, µM, for inactives: max response, negative = inhibition, most hits filed as inhibitors | purified cruzain, Z-FR-AMC fluorescence, no detergent | Cruzipain (Trypanosoma cruzi), P25779 | 2.3% of 200,000 active | AID 1476, 2009;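 also: plate controls were enzyme without inhibitor for no effect and buffer without enzyme for full effect; nearly all actives have a fitted effect of over 40% in size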
Target sequence (P25779 123-467 limits assumed): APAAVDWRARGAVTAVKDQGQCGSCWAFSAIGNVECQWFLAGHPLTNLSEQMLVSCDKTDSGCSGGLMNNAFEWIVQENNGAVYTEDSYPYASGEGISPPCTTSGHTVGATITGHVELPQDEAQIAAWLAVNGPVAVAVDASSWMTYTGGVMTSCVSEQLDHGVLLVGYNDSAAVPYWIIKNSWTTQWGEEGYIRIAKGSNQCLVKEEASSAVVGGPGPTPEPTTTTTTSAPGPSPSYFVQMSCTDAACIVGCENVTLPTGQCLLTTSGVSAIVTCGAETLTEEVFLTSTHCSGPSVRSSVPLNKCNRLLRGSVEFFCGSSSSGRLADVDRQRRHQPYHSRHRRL
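Purified cruzain at 1.5 nM, pre-incubated 15 min with compound at room temperature in 100 mM sodium acetate pH 5.5, 5 mM DTT, 0.00005% Triton X-100. Reaction started with 2 uM Z-FR-AMC; AMC fluorescence increase over 60 s gives rate.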
Cruzain Triton = qHTS Assay for Promiscuous and Specific Inhibitors of Cruzain (with detergent); Cruzipain (Trypanosoma cruzi), P25779; purified cruzain, Z-FR-AMC fluorescence, 0.01% Triton; Potency, µM, for the others: max response, negative = inhibition, usual class: inhibitors; 0.43% of 200,000 active;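 also: plate controls were neutral wells for no effect and buffer without enzyme for full effect; nearly all actives have a fitted effect of over 40% in size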
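Steps: dispense cruzain (1.5 nM final) in acetate buffer pH 5.5 with DTT and 0.01% Triton X-100; pin-transfer compounds; incubate 15 min RT; add Z-FR-AMC (2 uM final); read fluorescence every 30 s, using the 60 s intensity change.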
The depositor's hits bear a star; u = inconclusive. Calls follow the shape of the dose curve; as a rule, active = well fitted curve in the direction sought with a large enough effect; inconclusive = small, poorly fitted or top-dose-only effect, or another doubt; inactive = no such curve, though single readings can be large; an effect the other way counts as inactive or inconclusive. Potency is read from the fitted curve at half-maximal effect.

SMILES	Cruzain inh noDet	Cruzain Triton
COc1ccc(CNC(=O)COC(=O)c2cc(-c3ccc(Cl)s3)nc3ccccc23)cc1	-18%	4%
Cc1cc(C)nc(N/N=C/c2ccccc2)n1	-3%	-6%
O=C(O)CCN1C(=O)C(=C2CCCCCC2)SC1=S	-2%	-1%
COc1cc(/C=C2\SC(=S)N(CC(=O)Nc3ccccn3)C2=O)cc(OC)c1OC	-2%	-13%
Nc1nc(SC/C=C\c2ccccc2)c2[nH]cnc2n1	-8%	-1%
N#CCCSC(=S)[C@H]1CCCC1=N	-2%	1%
O=C(C1CCC(Cn2c(=O)c3sccc3n(Cc3ccccc3)c2=O)CC1)N1CCOCC1 (stereo unspecified)	u	-5%
O=C(CCc1ccccc1)NC(NC(=S)Nc1ccc(Cl)cc1)C(Cl)(Cl)Cl (stereo unspecified)	25µM*	-4%
CSC(=[SH+])N=N/C(=C1/C=CC=CN1)c1ccccn1.[Cu][Br]	0%	0%
CCOc1ccccc1NC(=O)c1c(NC(=O)CNCc2ccco2)sc2c1CCC2	10µM*	-1%
COc1ccc(N2CCN(C(=O)c3ccncc3)CC2)cc1	2%	6%
CS/C(N)=C(C#N)/C(C#N)=C(\N)SC	-10%	1%
COc1cccc(CNC(=O)Cn2nc(C)n3c(cc4cc(C)ccc43)c2=O)c1OC	23%	0%
COc1ccc(-c2oc(NC(C)=O)c(C#N)c2-c2ccc(OC)cc2)cc1	16%	-9%
Cc1c(NC(=O)c2ccc(-c3cccc([N+](=O)[O-])c3)o2)cccc1-c1nc2cc(Cl)ccc2o1	3.2µM*	-6%
Cc1cccc(-n2c(C)cc(C(=O)C(=O)Nc3nncs3)c2C)c1	-10%	-2%
COc1ccc(/C=N/Nc2ccccc2)cc1Cn1nc(C)c([N+](=O)[O-])c1C	13µM*	3%
Cn1cc(C(=O)N/N=C/C=C/c2ccccc2)ccc1=O	-6%	-9%
O=Cc1ccc(CO)o1	2%	2%
COc1ccc(NC(=O)c2oc3ccccc3c2NC(=O)Cc2cccs2)cc1	-5%	-3%
Cn1c2ccccc2n2c(=O)c(Cl)c(-c3ccccc3)c(C#N)c12	-24%	-6%
CCc1ccc(Nc2sc(C(=O)c3ccc(F)cc3)c(N)c2S(=O)(=O)c2ccccc2)cc1	7.9µM*	-4%
[N-]=[N+]=N[C@@H]1[C@H](O)[C@H](CO)O[C@@H]1n1cnc2c(N)ncnc21	5%	6%
C=CCC(C)(O)c1cccs1 (stereo unspecified)	-8%	1%
Cc1[nH]n(-c2ncc(-c3ccccc3)s2)c(=O)c1C(c1ccc(Br)cc1)C(C#N)C#N (stereo unspecified)	13µM*	u
SMILES	Cruzain inh noDet	Cruzain Triton
COC(=O)c1ccc(C(NC(=O)OCc2ccccc2)/C(F)=C/[C@@H](C)C(=O)NCc2cc(F)cc(F)c2)cc1 (stereo partly specified)	-3%	-1%
Cc1ccc(OCc2nnc(NC(=O)c3ccco3)s2)c(C)c1	u	0%
O=C(CNC(=O)c1ccco1)OC(C(=O)c1ccccc1)c1ccccc1 (stereo unspecified)	7.9µM*	6.3µM*
Cc1cc(OCc2ccc(C(=O)n3cccn3)o2)ccc1Cl	u	7.9µM*
Cc1cn(C2OC(COC(=O)c3ccccc3)C(OC(=O)c3ccccc3)C2OC(=O)c2ccccc2)c(=O)[nH]c1=O (stereo unspecified)	u	-1%
CCOc1ccc(NC(=S)N(CCc2c(C)[nH]c3ccc(C)cc23)Cc2ccco2)cc1	3.2µM*	3%
Cc1ccc(-c2nnc3ccccc3c2C(=O)Nc2ccccc2F)cc1	25µM*	0%
CC1=CC(C)(C)N(C(=O)CN2C(=O)c3ccccc3C2=O)c2ccc(C)cc21	-7%	-5%
Cc1cccc(C(=O)Nc2ccc3nc(SCC(=O)N4CCc5ccccc54)sc3c2)c1	u	-1%
COc1cc(CNc2cccc(F)c2)cc(Br)c1O	25µM*	-5%
Cc1nn(-c2ccccc2)c2sc(C(=O)OCn3nnc4ccccc4c3=O)cc12	25µM*	-4%
C=C(C)CN=C1NN=C(c2cc(C)n(-c3ccc(C)cc3)c2C)CS1	7.9µM*	-6%
COc1cc(NC(=O)c2ccccc2)ccc1NC(=O)c1cc2ccccc2o1	3%	1%
Fc1cccc(-n2ncc3c2ncn2nc(COc4ccc(Cl)cc4)nc32)c1	1%	1%
COc1ccc(N2C(=O)CCSC23C(=O)N(Cc2ccc(F)cc2)c2ccccc23)cc1 (stereo unspecified)	6%	-4%
CCS(=O)(=O)c1cccc(C(=O)Nc2ccc(-c3nc4ccccc4s3)c(O)c2)c1	2%	-5%
CC(C)C(C(=O)OCC(=O)c1cccc([N+](=O)[O-])c1)N1C(=O)[C@@H]2[C@H]3CC[C@H](C3)[C@@H]2C1=O (stereo partly specified)	u	16µM*
COc1ccc(/C=N/Nc2nc(-c3cccc(S(=O)(=O)N4CCCC4)c3)cs2)c(OC)c1	7.9µM*	-2%
CC(C)(C)OC(=O)N/N=C/c1ccc(N2CCOCC2)s1	8%	-5%
CCOC(=O)c1ccc(N=Cc2nc3ccccc3n2C)cc1	4%	-1%
CC(=O)c1ccc(NC(=O)COC(=O)CCC(=O)c2cccs2)cc1	-1%	-1%
CC(C)c1ccc(C2N3CCCN23)cc1 (stereo unspecified)	-6%	-2%
COc1ccc(-n2c(=O)cc(N3CCN(c4ccccc4)CC3)[nH]c2=O)cc1	-3%	5%
Cc1ccc(-c2nnc(Nc3cccc(Br)c3)c3ccccc23)cc1S(=O)(=O)N1CCN(C)CC1	-4%	1%
COc1ccc(N2CC(NC(=O)/C=C\c3ccc(OC)c(OC)c3)CC2=O)cc1 (stereo unspecified)	-8%	-8%
SMILES	Cruzain inh noDet	Cruzain Triton
COc1cc2c(c(OC)c1OC)-c1ccc(OC)c(=O)cc1[C@H](NC(C)=O)CC2	4%	1%
Cc1ccc(S(=O)(=O)N(C(=O)c2ccncc2)c2ccc3oc4c(c3c2)CCCC4)cc1[N+](=O)[O-]	13µM*	1%
Cn1cnnc1SCC(=O)NCCc1ccccc1	0%	0%
COc1ccc(NC(=O)CSc2nc3c(c(=O)[nH]2)CN(Cc2ccccc2)CC3)cc1Cl	2%	-9%
O=C(NC1CCCC1)c1ccc2nc[nH]c2c1	-5%	1%
COc1cc(-c2nc(-c3ccc(NC(=O)c4ccc5c(c4)OCO5)cc3)no2)cc(OC)c1OC	u	-3%
O=C(CSc1nc2ccccc2o1)Nc1nc2ccc(Br)cc2s1	10µM*	1%
O=C(NC(=S)Nc1nc(-c2ccc(Br)cc2)cs1)c1cccnc1	4µM*	4%
CCOc1ccc(CN2C(=O)c3ccccc3Sc3ccc(C(=O)NCCc4ccccc4)cc32)cc1	u	-6%
CCCCCn1c(CNC(=O)c2cccs2)nc2ccccc21	17%	-5%
Oc1ccc([C@H](O)C2CCCCN2)cc1O (stereo partly specified)	3%	1%
COC(=O)c1ccc(N(C(=O)c2ccco2)C(C(=O)NC2CCCC2)c2ccco2)cc1 (stereo unspecified)	-2%	-2%
Cc1ccc(C(=O)C(OC(=O)CNC(=O)c2ccc(Cl)cc2)c2ccccc2)cc1 (stereo unspecified)	10µM*	6.3µM*
COCCN(Cc1ccco1)C(=O)c1cc2c(Cl)nc3ccc(C)cc3c2s1	10%	1%
COc1cccc(NC(=O)Cn2c(=O)n(Cc3ccc(C(=O)NCc4ccc(C)cc4)cc3)c(=O)c3ccccc32)c1	13µM*	-1%
O=C(COC(=O)Cc1ccc(S(=O)(=O)N2CCCCC2)s1)Nc1ccc2c(c1)OCO2	10µM*	-10%
